Compounds without any hit were thinned out: in the full panel of roughly 79,000, 15% have a hit. Values without a mark were called inactive. Calls of active or inactive are those of the source. No stated cut-off is given here; in the data, active means growth inhibition above about 70%; inactive means the rest.
Legend:
[1] = NCI Yeast Anticancer Drug Screen. Data for the rad50 strain (AID 155);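 further: 0% = growth of vehicle-only cultures of the same strain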; details: S. cerevisiae rad50 strain growth inhibition, stronger effect = higher value
Summary of the method: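 Relative growth inhibition (compound vs vehicle) was measured in yeast with a defined repair-gene alteration.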

[2] = NCI Yeast Anticancer Drug Screen. Data for the mec2-1 strain (AID 157); details: S. cerevisiae mec2-1 strain, stronger effect = higher value
Summary of the method: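 Test agents were screened against the mec2-1 yeast strain, with defined DNA repair or cell cycle alteration. Growth was scored as inhibition against vehicle-only controls.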

[3] = NCI Yeast Anticancer Drug Screen. Data for the sgs1 mgt1 strain (AID 161);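 further: 0% = growth of cultures given vehicle only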; details: S. cerevisiae sgs1 mgt1 strain, stronger effect = higher value
Summary of the method: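 Inhibition of yeast growth, normalised to vehicle-treated controls, is reported for a strain bearing genetic alterations in DNA damage repair.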

[4] = NCI Yeast Anticancer Drug Screen. Data for the cln2 rad14 strain (AID 165);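 further: 0% = growth equal to vehicle treated cultures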; details: S. cerevisiae cln2 rad14 strain, stronger effect = higher value
Summary of the method: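 Growth of compound-exposed yeast (cln2 rad14 genotype) measured and expressed as inhibition relative to vehicle.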

[5] = NCI Yeast Anticancer Drug Screen. Data for the bub3 strain (AID 167); details: S. cerevisiae bub3 mutant strain, stronger effect = higher value
Summary of the method: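 Screening used yeast with an engineered genetic alteration affecting cell cycle control. Compound-exposed cultures were compared with vehicle cultures, and reduced growth was taken as inhibition.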

[6] = NCI Yeast Anticancer Drug Screen. Data for the mlh1 rad18 strain (AID 175); details: S. cerevisiae mlh1 rad18 strain growth inhibition, stronger effect = higher value
Summary of the method: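 In this whole-cell yeast screen, a strain with altered DNA damage repair is challenged with compound, and its growth is measured against matched vehicle-treated controls.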

[7] = at 5.0 µM (retest, dose inferred, filed as 0.5)
[8] = at 50.0 µM (retest, dose inferred, filed as 5.0)

SMILES | growth inhibition [1, 7] | growth inhibition [1, 8] | growth inhibition ([1]; at 50.0 µM) | growth inhibition [2, 7] | growth inhibition [2, 8] | growth inhibition ([2]; at 50.0 µM) | growth inhibition [3, 7] | growth inhibition [3, 8] | growth inhibition ([3]; at 50.0 µM) | growth inhibition [4, 7] | growth inhibition [4, 8] | growth inhibition ([4]; at 50.0 µM) | growth inhibition [5, 7] | growth inhibition [5, 8] | growth inhibition ([5]; at 50.0 µM) | growth inhibition [6, 7] | growth inhibition [6, 8] | growth inhibition ([6]; at 50.0 µM)
O=C(O)/C=C/C(=O)c1ccc(O)cc1 | 25% | 97% (active) | 95.7% (active) | 9% | 94% (active) | 95.8% (active) | 28% | 93% (active) | 94.6% (active) | 7% | 91% (active) | 91.3% (active) | 5% | 95% (active) | 92% (active) | 32% | 98% (active) | 96% (active)
CCOC(=O)C1CN(CCCCCCN2CC(C(=O)OCC)C(=O)C2=O)C(=O)C1=O (stereo not given) | -11% | 4% | 22.1% | 2% | 1% | 3.1% | -21% | 3% | 28.5% | 4% | 0% | 52.9% | 0% | 2% | 0.05% | -2% | 0% | 30.4%
CC(=O)Oc1c2c(c(OC(C)=O)c3c1n(C(C)=O)c1ccccc1n3C(C)=O)n(C(C)=O)c1ccccc1n2C(C)=O | 50% | 50% | 78.2% (active) | 42% | 42% | 74.8% (active) | 34% | 34% | 79.7% (active) | 26% | 26% | 62.5% | 44% | 44% | 69.8% | 51% | 51% | 69.7%
CCCCCCCCN(CCCCCCCC)CC(O)c1ccc2cc3c(nc2c1)CCCC3 (stereo not given) | -3% | 94% (active) | 98.7% (active) | 13% | 93% (active) | 81.4% (active) | 18% | 96% (active) | 98.8% (active) | -2% | 94% (active) | 97.7% (active) | 10% | 94% (active) | 97.7% (active) | 14% | 96% (active) | 98.3% (active)
COC1=CC(=O)c2ncc(Cl)cc2C1=O | -4% | 97% (active) | 96% (active) | -2% | 92% (active) | 95.5% (active) | -9% | 89% (active) | 93.2% (active) | -10% | 96% (active) | 97.3% (active) | -40% | 88% (active) | 83.5% (active) | 28% | 97% (active) | 98.3% (active)
c1cc2c3c(c1)[I+]c1cccc(c1-3)[I+]2 | 51% | 67% | 69.8% | 34% | 58% | 27.1% | 53% | 80% (active) | 65.9% | 24% | 40% | 45% | 39% | 31% | 36.3% | 64% | 88% (active) | 55.9%
O=[N+]([O-])c1ccc2nc(CCl)[nH]c2c1 | 46% | 80% (active) | 73.2% (active) | 37% | 74% (active) | 65.5% | 42% | 83% (active) | 75% (active) | 35% | 56% | 61% | 43% | 84% (active) | 74% (active) | 49% | 87% (active) | 73.3% (active)
O=C1c2ccccc2C(=O)C2OC12 (stereo not given) | 48% | 98% (active) | 93.2% (active) | 48% | 98% (active) | 95.1% (active) | 50% | 99% (active) | 94.7% (active) | 72% (active) | 99% (active) | 93.3% (active) | 73% (active) | 100% (active) | 93.5% (active) | 51% | 99% (active) | 89.9% (active)
S=C(N/N=C(/c1ccccc1)c1ccccn1)N1CCCCC1 | 58% | 98% (active) | 80.2% (active) | 27% | 98% (active) | 86.3% (active) | 66% | 98% (active) | 88.2% (active) | 30% | 97% (active) | 89% (active) | 54% | 97% (active) | 90.2% (active) | 83% (active) | 98% (active) | 90.8% (active)
COC(=O)c1ccccc1C(=O)c1cc(OC)c2c(c1OC)CCCC2 | -2% | 59% | 90.8% (active) | 0% | 64% | 94.5% (active) | 5% | 63% | 75.5% (active) | -69% | 23% | 47.6% | 3% | -45% | 77% (active) | 3% | 24% | 82.9% (active)
Nc1ccc2nc(Nc3ccc(Cl)c(Cl)c3)cnc2c1 | -17% | 97% (active) | 85.7% (active) | -1% | 97% (active) | 86.5% (active) | 7% | 97% (active) | 87.7% (active) | 14% | 97% (active) | 87.2% (active) | 28% | 95% (active) | 83.8% (active) | 25% | 87% (active) | 80.8% (active)
Cc1cc(C)c(S(=O)(=O)c2c(C)cc(C)cc2C)c(C)c1 | -3% | -7% | 39% | -4% | -9% | 12.5% | -4% | -4% | 6.2% | -5% | -22% | 41.7% | -3% | -6% | 0.65% | -6% | -12% | 1.15%
O=C(N(c1ccc(Cl)cc1)c1ccc(Cl)cc1)C(Cl)(Cl)Cl | 20% | 68% | -13.9% | 23% | 63% | 5.7% | 14% | 69% | 4.95% | 14% | 65% | -7.95% | 33% | 74% (active) | -1.25% | 38% | 74% (active) | 18.1%
C/C(=N\NC(N)=S)C(CN1CCCCC1)C(C1=C(O)c2ccccc2OC1)c1ccccc1 (stereo not given) | 10% | 38% | 64.7% | 6% | 45% | 63% | 19% | 67% | 68.5% | 22% | 62% | 53.7% | 32% | 70% (active) | 71.8% (active) | 20% | 55% | 67.5%
Clc1ccc(CN2COc3c(cc(Cl)c4cccnc34)C2)cc1 | 4% | 71% (active) | 7.5% | 1% | 56% | 63.3% | 1% | 99% (active) | 16.5% | 1% | 99% (active) | 98.8% (active) | -6% | 55% | 99.2% (active) | -7% | 99% (active) | 24.1%
O=C(CCBr)NC(=O)Oc1cccc2ccccc12 | 1% | 17% | 87.2% (active) | 1% | 29% | 97.2% (active) | 5% | 55% | 91.3% (active) | 4% | 11% | 28.1% | -8% | 18% | 85.6% (active) | 2% | 65% | 95.3% (active)
O=C(O)c1c(-c2ccccc2)cc(-c2ccccc2)cc1-c1ccccc1 | 93% (active) | 98% (active) | 99.1% (active) | 90% (active) | 98% (active) | 99.2% (active) | 93% (active) | 99% (active) | 99.3% (active) | 90% (active) | 98% (active) | 97.8% (active) | 88% (active) | 95% (active) | 98.2% (active) | 92% (active) | 98% (active) | 98.9% (active)
COc1ccc(NC(=O)CSC(N)=O)cc1 | 5% | 12% | 49.1% | -1% | 20% | 23.2% | 3% | 18% | 64.1% | 0% | -5% | 21.9% | 3% | 25% | 53% | 3% | 12% | 51.6%
Cn1c(=S)c2[nH]c(SCCN3CCCC3)nc2n(C)c1=O | 83% (active) | 99% (active) | 90.8% (active) | 70% (active) | 99% (active) | 61.2% | 53% | 94% (active) | 67.5% | 28% | 79% (active) | 1.75% | 61% | 99% (active) | 68% | 37% | 95% (active) | 97.2% (active)
O=C(c1ccccc1)c1ccc(O)cc1O | -5% | 49% | 85% (active) | -10% | 24% | 84.5% (active) | -5% | 15% | 88.5% (active) | -4% | 2% | 26.4% | -26% | -17% | 58.9% | -9% | 12% | 72.1% (active)
